Test results as given in PubChem BioAssay AID1159580 (chemical genetic matrix, 2015).
Several values for one entry are separate records, joined by “and”; a condition that tells them apart may be missing. Identical values can stand only once. Out of some 5,500 compounds screened, about 2,000 (36%) were called active. About 18% were inconclusive and are not listed. No stated cut-off is given here; in the data, active means normalized growth mostly below about 0.91 (no sharp cut-off); inconclusive means no clear call, values can overlap the other calls; inactive means mostly above about 0.92. This is one part of the list.

Experiment: chemical genetic growth profiling, strain panel (AID 1159580);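 further: tested at 20 µM; growth read once vehicle control cultures reached saturation at 30 °C; 1 = growth at the plate median or of vehicle wells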
Details: S. cerevisiae deletion strains, growth OD

Measured: normalized growth

CC1(C)CC2C1CC[C@]1(CBr)CCC3C(CC(=O)O)C(=O)O[C@@]32C1 (stereo partly specified)
inactive: locus YAL021C, strain ccr4, stronger effect = lower value 0.992 | locus YAL026C, strain drs2, stronger effect = lower value 1.02 | locus YAL030W, strain snc1, stronger effect = lower value 1.01 | locus YBL061C, strain skt5, stronger effect = lower value 1.01 | locus YBR009C, strain hhf1, stronger effect = lower value 1.03 | locus YBR021W, strain FUR4, stronger effect = lower value 1.01 | locus YBR023C, strain chs3, stronger effect = lower value 1.01 | locus YBR171W, strain sec66, stronger effect = lower value 1.01 | locus YBR229C, strain ROT2, stronger effect = lower value 0.958 | locus YBR231C, strain swc5, stronger effect = lower value 1.01 | locus YBR279W, strain paf1, stronger effect = lower value 1.01 | locus YCL011C, strain gbp2, stronger effect = lower value 1.01 | locus YCL016C, strain dcc1, stronger effect = lower value 1.01 | locus YCL029C, strain bik1, stronger effect = lower value 0.985 | locus YCL061C, strain MRC1, stronger effect = lower value 1.01 | locus YCL069W, strain vba3, stronger effect = lower value 1.01 | locus YCR088W, strain abp1, stronger effect = lower value 1.01 | locus YDL005C, strain med2, stronger effect = lower value 1 | locus YDL035C, strain GPR1, stronger effect = lower value 0.984 | locus YDL040C, strain nat1, stronger effect = lower value 1.01 | locus YDL074C, strain BRE1, stronger effect = lower value 1 | locus YDL101C, strain DUN1, stronger effect = lower value 1 | locus YDL134C, strain PPH21, stronger effect = lower value 1.05 | locus YDL185W, strain tfp1, stronger effect = lower value 0.971 | locus YDL192W, strain arf1, stronger effect = lower value 0.976 | locus YDR001C, strain nth1, stronger effect = lower value 1.01 | locus YDR069C, strain doa4, stronger effect = lower value 1.02 | locus YDR101C, strain arx1, stronger effect = lower value 0.98 | locus YDR137W, strain rgp1, stronger effect = lower value 0.997 | locus YDR150W, strain NUM1, stronger effect = lower value 1 | locus YDR159W, strain sac3, stronger effect = lower value 1.03 | locus YDR162C, strain NBP2, stronger effect = lower value 0.976 | locus YDR195W, strain ref2 1 | locus YDR297W, strain sur2, stronger effect = lower value 1.01 | locus YDR318W, strain mcm21, stronger effect = lower value 0.989 | locus YDR334W, strain swr1, stronger effect = lower value 1.01 | locus YDR335W, strain msn5, stronger effect = lower value 1.02 | locus YDR388W, stronger effect = lower value 1 | locus YDR392W, strain spt3, stronger effect = lower value 0.968 | locus YDR502C, strain sam2, stronger effect = lower value 1.03 | locus YEL003W, strain gim4, stronger effect = lower value 1.02 | locus YEL037C, strain rad23, stronger effect = lower value 1.01 | locus YEL061C, strain CIN8 (second series), stronger effect = lower value 1.01 | locus YEL061C, strain CIN8, stronger effect = lower value 0.978 | locus YER015W, strain faa2, stronger effect = lower value 1 | locus YER016W, strain bim1, stronger effect = lower value 1.02 | locus YER110C, stronger effect = lower value 0.984 | locus YER111C, strain swi4, stronger effect = lower value 1.01 | locus YER155C, strain BEM2 (second series), stronger effect = lower value 1.04 | locus YER155C, strain BEM2, stronger effect = lower value 0.986 | locus YER167W, strain BCK2, stronger effect = lower value 0.993 | locus YFR010W, strain ubp6, stronger effect = lower value 1.01 | locus YGL078C, strain dbp3, stronger effect = lower value 1.04 | locus YGL086W, strain mad1, stronger effect = lower value 1 | locus YGL167C, strain pmr1, stronger effect = lower value 1.01 | locus YGL173C, strain kem1, stronger effect = lower value 1.01 | locus YGL227W, strain vid30, stronger effect = lower value 1.02 | locus YGL240W, strain doc1, stronger effect = lower value 1.03 | locus YGL248W, strain PDE1, stronger effect = lower value 1.03 | locus YGL253W, strain hxk2, stronger effect = lower value 1.01 | locus YGR135W, strain pre9, stronger effect = lower value 1.09 | locus YGR229C, strain SMI1, stronger effect = lower value 0.965 | locus YGR252W, strain gcn5, stronger effect = lower value 1.08 | locus YHR013C, strain ard1, stronger effect = lower value 1.01 | locus YHR027C, strain rpn1, stronger effect = lower value 1.01 | locus YHR030C, strain SLT2, stronger effect = lower value 0.983 | locus YHR079C, strain IRE1 (second series), stronger effect = lower value 0.994 | locus YHR079C, strain IRE1, stronger effect = lower value 1.02 | locus YHR094C, strain hxt1, stronger effect = lower value 0.979 | locus YHR129C, strain ARP1, stronger effect = lower value 0.995 | locus YHR142W, strain chs7, stronger effect = lower value 0.998 | locus YHR200W, strain rpn10, stronger effect = lower value 1 | locus YIL066C, strain RNR3, stronger effect = lower value 0.98 | locus YIL073C, strain SPO22, stronger effect = lower value 1.07 | locus YIL125W, strain kgd1, stronger effect = lower value 0.984 | locus YIR030C, strain dcg1, stronger effect = lower value 0.992 | locus YJL092W, strain hpr5, stronger effect = lower value 1.01 | locus YJL095W, strain BCK1 (second series), stronger effect = lower value 1.02 | locus YJL095W, strain BCK1, stronger effect = lower value 1.07 and 0.997 | locus YJL115W, strain asf1, stronger effect = lower value 1.02 | locus YJL129C, strain trk1, stronger effect = lower value 0.997 | locus YJL134W, strain LCB3, stronger effect = lower value 0.993 | locus YJL154C, strain vps35, stronger effect = lower value 1 | locus YJL164C, strain tpk1, stronger effect = lower value 1.03 | locus YJL166W, strain qcr8, stronger effect = lower value 1 | locus YJL168C, strain set2, stronger effect = lower value 1 | locus YJL187C, strain SWE1 (second series), stronger effect = lower value 1.02 | locus YJL187C, strain SWE1, stronger effect = lower value 1.02 | locus YJR066W, strain TOR1, stronger effect = lower value 0.922 | locus YJR075W, strain HOC1, stronger effect = lower value 1.02 | locus YKL009W, strain mrt4, stronger effect = lower value 0.976 | locus YKL068W, stronger effect = lower value 0.989 | locus YKL085W, strain MDH1 (second series), stronger effect = lower value 0.995 | locus YKL085W, strain MDH1, stronger effect = lower value 0.995 | locus YKL160W, strain elf1, stronger effect = lower value 0.99 | locus YKL190W, strain CNB1, stronger effect = lower value 0.994 | locus YKR001C, strain vps1, stronger effect = lower value 0.993 | locus YKR026C, strain gcn3, stronger effect = lower value 0.996 | locus YKR091W, strain srl3, stronger effect = lower value 1.01 | locus YLL001W, strain dnm1, stronger effect = lower value 1.03 | locus YLL026W, stronger effect = lower value 1.02 | locus YLL041C, strain sdh2, stronger effect = lower value 1.01 | locus YLR027C, strain aat2, stronger effect = lower value 1.01 | locus YLR039C, strain RIC1, stronger effect = lower value 1.07 | locus YLR058C, strain SHM2, stronger effect = lower value 0.996 | locus YLR102C, strain apc9, stronger effect = lower value 0.995 | locus YLR113W, strain HOG1, stronger effect = lower value 1.03 | locus YLR221C, strain rsa3, stronger effect = lower value 1.01 | locus YLR258W, strain gsy2, stronger effect = lower value 1.03 | locus YLR262C, strain YPT6 (second series), stronger effect = lower value 0.976 | locus YLR268W, strain sec22, stronger effect = lower value 0.96 | locus YLR320W, strain mms22, stronger effect = lower value 1.02 | locus YLR330W, strain CHS5, stronger effect = lower value 0.992 | locus YLR342W, strain FKS1, stronger effect = lower value 1.01 | locus YLR357W, strain rsc2, stronger effect = lower value 1.04 | locus YLR370C, strain arc18, stronger effect = lower value 1.01 | locus YLR371W, strain rom2, stronger effect = lower value 1.01 | locus YLR384C, strain iki3, stronger effect = lower value 1.01 | locus YLR418C, strain cdc73, stronger effect = lower value 1.04 | locus YML016C, strain PPZ1, stronger effect = lower value 0.997 | locus YML032C, strain rad52, stronger effect = lower value 0.992 | locus YML120C, strain ndi1, stronger effect = lower value 1.02 | locus YML124C, strain tub3, stronger effect = lower value 0.992 | locus YMR058W, strain fet3, stronger effect = lower value 1.02 | locus YMR078C, strain ctf18, stronger effect = lower value 0.998 | locus YMR125W, strain sto1, stronger effect = lower value 1 | locus YMR129W, stronger effect = lower value 1.01 | locus YMR205C, strain PFK2, stronger effect = lower value 1.02 | locus YMR223W, strain ubp8, stronger effect = lower value 1.02 | locus YMR231W, strain pep5, stronger effect = lower value 1 | locus YMR307W, strain GAS1, stronger effect = lower value 1.06 | locus YNL067W, strain RPL9B, stronger effect = lower value 1.03 | locus YNL071W, strain lat1, stronger effect = lower value 1.01 | locus YNL128W, strain TEP1, stronger effect = lower value 0.984 | locus YNL153C, strain GIM3, stronger effect = lower value 1.03 | locus YNL183C, strain NPR1, stronger effect = lower value 0.924 | locus YNL209W, strain ssb2, stronger effect = lower value 1.01 | locus YNL233W, strain BNI4, stronger effect = lower value 1.06 | locus YNL248C, strain rpa49, stronger effect = lower value 1.01 | locus YNL250W, strain rad50, stronger effect = lower value 0.973 | locus YNL271C, strain bni1, stronger effect = lower value 0.987 | locus YNL298W, strain CLA4, stronger effect = lower value 1 | locus YNL307C, strain MCK1, stronger effect = lower value 1.04 | locus YNL322C, strain KRE1 (second series), stronger effect = lower value 1.01 | locus YNL322C, strain KRE1, stronger effect = lower value 0.988 | locus YNR049C, strain mso1, stronger effect = lower value 1.02 | locus YNR052C, strain pop2, stronger effect = lower value 1.04 | locus YOL006C, strain TOP1, stronger effect = lower value 1.06 | locus YOL012C, strain htz1 1 | locus YOL147C, strain pex11, stronger effect = lower value 0.99 | locus YOR001W, strain rrp6, stronger effect = lower value 1.01 | locus YOR061W, strain CKA2, stronger effect = lower value 0.972 | locus YOR069W, strain VPS5, stronger effect = lower value 1.01 | locus YOR070C, strain gyp1, stronger effect = lower value 1.03 | locus YOR080W, strain dia2, stronger effect = lower value 1 | locus YOR083W, strain WHI5, stronger effect = lower value 0.986 | locus YOR106W, strain vam3, stronger effect = lower value 1.01 | locus YOR136W, strain idh2, stronger effect = lower value 0.994 | locus YOR144C, strain elg1, stronger effect = lower value 0.988 | locus YOR184W, strain ser1, stronger effect = lower value 0.957 | locus YOR231W, strain MKK1, stronger effect = lower value 1.01 | locus YOR265W, strain rbl2, stronger effect = lower value 1.01 | locus YOR270C, strain vph1, stronger effect = lower value 0.999 | locus YOR290C, strain snf2, stronger effect = lower value 0.99 | locus YOR316C, strain cot1, stronger effect = lower value 1 | locus YPL051W, strain arl3, stronger effect = lower value 1 | locus YPL078C, strain atp4, stronger effect = lower value 1.01 | locus YPL106C, strain sse1, stronger effect = lower value 1.02 | locus YPL240C, strain hsp82, stronger effect = lower value 1.01 | locus YPL241C, strain CIN2, stronger effect = lower value 0.999 | locus YPL256C, strain CLN2, stronger effect = lower value 0.972 | locus YPR119W, strain clb2, stronger effect = lower value 0.993 | locus YPR141C, strain kar3, stronger effect = lower value 0.991 | locus YPR163C, strain tif3, stronger effect = lower value 0.994 | locus YPR167C, strain met16, stronger effect = lower value 0.999 | strain wtn01, stronger effect = lower value 0.984
